Some test systems named below: DU-145 prostate; K-562 leukemia; MALME-3M melanoma; RXF 393 renal; SF-268 CNS; SF-295 CNS; SF-539 CNS; UACC-257 melanoma; M14 melanoma; MDA-MB-231 breast.
Holding throughout (assay): NCI-60 one-dose screen, 48 h (100 = growth as untreated, 0 = no growth, -100 = all killed)
Holding throughout (settings): 10 µM

The text below walks through data of PubChem BioAssay (NCI).

The panel holds about 83,000 compounds, 20% with a hit somewhere; the sample as a whole holds those more often.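 Cells were grown in 96-well plates and exposed to the test compound at a single concentration for 48 hours; results are reported as percent growth, with values below 10 considered active.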 Unmarked numbers belong to inactive results. Active and inactive are the calls of the source.

Take `Cc1cccc2cc(-c3cc(-c4ccccc4)nc(=S)[nH]3)c(Cl)nc12`: the growth in the test on DU-145 prostate was 104%; with K-562 leukemia, 38%; in the test on MALME-3M melanoma, 61%; in the test on RXF 393 renal, 78.9%; in the test on SF-268 CNS it was 112%; in the test with SF-295 CNS, 64.7%. The growth in the test with SF-539 CNS is 82.1%; in the test on UACC-257 melanoma, 77.8%; in the test on M14 melanoma, 33.3%.

Consider `O=C1Nc2cc(Cl)ccc2/C1=C/c1cccc(OCc2ccccc2)c1`, for which the growth was 3.5% (active) in the test on DU-145 prostate; 5.55% (active) with K-562 leukemia; 7.06% (active) in the test with MALME-3M melanoma; -3.3% (active) with RXF 393 renal; -11.4% (active) in the test on SF-268 CNS; 1.81% (active) in the test with SF-295 CNS. For the same molecule, the results for the growth in the test with SF-539 CNS, with UACC-257 melanoma and in the test with M14 melanoma were -56.8% (active), 1.39% (active) and -18.1% (active), respectively.

Consider `S=c1nc(-c2ccccc2)cc(-c2cc3ccccc3nc2Cl)[nH]1`, for which the growth was 90.5% in the test on DU-145 prostate; 14.2% in the test on K-562 leukemia; 66.4% with MALME-3M melanoma; 91.2% in the test with RXF 393 renal; 70.5% in the test on SF-268 CNS; 55.8% in the test with SF-295 CNS. In addition, the growth is 72.3% in the test with SF-539 CNS, 81.6% in the test on UACC-257 melanoma and 36.7% with M14 melanoma.

As to `NC1=NC(c2ccccc2Cl)N=C(Nc2nn[nH]n2)N1` (stereo not drawn), the growth was 106% with DU-145 prostate; 100% in the test on K-562 leukemia; 101% in the test with MALME-3M melanoma; 113% in the test with RXF 393 renal; 101% in the test with SF-268 CNS; 101% with SF-295 CNS. The growth was 103% with SF-539 CNS, 106% in the test with UACC-257 melanoma and 106% in the test with M14 melanoma.

Consider `O=C(Nc1ccc(OCc2ccccc2)cc1)Nc1ccc(Cl)c(C(F)(F)F)c1`, for which the growth in the test with DU-145 prostate is 13%; in the test with MALME-3M melanoma it was -30.8% (active); in the test on MDA-MB-231 breast, -20% (active); in the test on RXF 393 renal it was -3.2% (active); in the test on SF-268 CNS it was 14.9%; in the test on SF-295 CNS, -26.5% (active). Also, the figures for the growth with SF-539 CNS and in the test with UACC-257 melanoma were -46.9% (active) and -20.7% (active), respectively.

For `Cc1ccc(-c2cc(-c3cc4ccccc4nc3Cl)[nH]c(=S)n2)cc1`, the growth is 63.7% in the test on DU-145 prostate; 18.6% in the test with K-562 leukemia; 46% with MALME-3M melanoma; 28.1% in the test with RXF 393 renal; 77.8% with SF-268 CNS; 45.1% in the test on SF-295 CNS. Moreover, the growth in the test with SF-539 CNS is 55.7%; with UACC-257 melanoma it was 66.5%; with M14 melanoma, 15.9%.

For `CC1(C)CC[C@]2(C(=O)Nc3ccccc3)CC[C@]3(C)C(=CC[C@@H]4[C@@]5(C)CC[C@H](N)C(C)(C)[C@@H]5CC[C@]43C)[C@H]2C1`, the growth was 26.6% in the test on DU-145 prostate; 83.7% with MALME-3M melanoma; 71.7% in the test with MDA-MB-231 breast; 59.8% in the test on RXF 393 renal; 119% in the test on SF-268 CNS; 52.7% with SF-295 CNS. The growth in the test with SF-539 CNS was 87.8%; in the test on UACC-257 melanoma, 103%.

`O=C1Nc2ccc(Cl)cc2/C1=C/c1ccc(OCc2ccc(Br)cc2F)cc1`: the growth in the test on DU-145 prostate was 41.1%; in the test on K-562 leukemia it was 40.7%; in the test on MALME-3M melanoma, 19.2%; in the test on RXF 393 renal it was 1.46% (active); with SF-268 CNS it was 20.3%; with SF-295 CNS, 22%. In addition, the growth with SF-539 CNS is 33.3%; with UACC-257 melanoma, 65.2%; in the test on M14 melanoma it was 46.8%.

As for `CC1(C)CC[C@]23CC[C@]4(C)[C@H](CC[C@@H]5[C@@]6(C)CC[C@H](N)C(C)(C)[C@@H]6CC[C@]54C)[C@H]2[C@H]1OC3=O`, the growth was -79.8% (active) with DU-145 prostate; -95.9% (active) with MALME-3M melanoma; -96.3% (active) in the test with MDA-MB-231 breast; -95.6% (active) in the test with RXF 393 renal; -38.6% (active) in the test on SF-268 CNS; -94.5% (active) in the test on SF-295 CNS. The growth with SF-539 CNS is -99.3% (active); in the test on UACC-257 melanoma it was -90.8% (active); with M14 melanoma it was -77.6% (active).

Regarding `O=C1Nc2cc(Cl)ccc2/C1=C/c1ccc(OCc2ccc(Br)cc2F)cc1`, the growth in the test with DU-145 prostate is -17.5% (active); with K-562 leukemia, 9.64% (active); in the test on MALME-3M melanoma it was -69.5% (active); in the test on RXF 393 renal, -77.4% (active); with SF-268 CNS, -25.9% (active); in the test on SF-295 CNS, -94.9% (active). Besides, the growth with SF-539 CNS was -92% (active); with UACC-257 melanoma it was -22.6% (active); with M14 melanoma, -45.1% (active).

Consider `O=C(CSc1nnc(-c2c[nH]c3ccccc23)n1-c1ccccc1)c1ccc(Br)cc1`, for which the growth with DU-145 prostate is 58.5%; in the test on K-562 leukemia it was 82%; with MALME-3M melanoma, 71%; in the test on MDA-MB-231 breast, 66%; in the test with SF-268 CNS, 49.1%; in the test on SF-295 CNS it was 33.7%. In addition, the growth in the test with SF-539 CNS is 62%; with UACC-257 melanoma, 52.6%; in the test with M14 melanoma it was 51%.

Regarding `Cc1nn(-c2ccccc2)c2ncn(CC(=O)N/N=C/c3c[nH]c4ccccc34)c(=O)c12`, the growth in the test with DU-145 prostate is 99.6%; in the test on K-562 leukemia, 84.2%; in the test with MALME-3M melanoma, 69%; with RXF 393 renal it was 89.5%; in the test with SF-268 CNS, 73.5%; in the test with SF-295 CNS, 88.7%. The figures for the growth with SF-539 CNS, with UACC-257 melanoma and in the test on M14 melanoma were 84.6%, 94.3% and 92.3%, respectively.

Consider `COc1ccc(C=CC(=O)c2ccc(-n3c(C)nc4c(cnn4-c4ccccc4)c3=O)cc2)cc1`, for which the growth in the test with DU-145 prostate is 83.2%; in the test on K-562 leukemia it was 12.4%; with MALME-3M melanoma it was 60.6%; in the test with RXF 393 renal, 84.4%; in the test on SF-268 CNS, 92.4%; in the test on SF-295 CNS, 65.6%. In addition, the growth is 77.6% in the test with SF-539 CNS, 74.6% in the test on UACC-257 melanoma and 53.1% in the test on M14 melanoma.

`O=C1Nc2ccc(F)cc2/C1=C/c1cccc(OCc2ccccc2)c1`: the growth in the test with DU-145 prostate was 30.4%; with K-562 leukemia, 6.34% (active); in the test with MALME-3M melanoma, 32.3%; with RXF 393 renal, -15.9% (active); in the test with SF-268 CNS it was 29.9%; in the test with SF-295 CNS it was 35.4%. Moreover, the growth is 19.8% in the test with SF-539 CNS and 26.6% in the test on UACC-257 melanoma.
